Data published in the supplement of paper PMC10849652.
Of roughly 8,800 targets only a part is listed; those with a hit were picked by preference. About 0.5% of all pairs of compound and target were hits. Values without a mark were called inactive.

Assays:
Assay in all cases: log2 fold change, soluble protein after heating vs DMSO (PISA); higher = thermal stabilisation; K562 lysate, 10 uM; active = over 0.2 and 3.5 SD of the protein, either way, in both replicates (recomputed)
[1] = compound: NCC(=O)Nc1ccc(-n2nc(C(F)(F)F)cc2-c2ccc3c(ccc4ccccc43)c2)cc1
How it was run: (§1)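 Log-two fold change in thermal stability relative to solvent controls is reported from duplicates. For each sample, crude K562 extract from dounce-homogenised pellets in PBS pH 7.4 with 1 mM MgCl2, at 1 mg/mL protein, was treated with 10 μM compound for 30 min. Aliquots heated for 3 min across 48°C-58°C were pooled, brought to 0.5% NP-40 at 4°C and cleared at 21,000xg for 90 min. The supernatant was quantified by TMTpro 16plex LC-MS/MS with channel sums equalised.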

vorinostat = compound: O=C(CCCCCCC(=O)Nc1ccccc1)NO [vorinostat]
How it was run: as §1

silmitasertib = compound: O=C(O)c1ccc2c(c1)nc(Nc1cccc(Cl)c1)c1ccncc12 [silmitasertib]
How it was run: as §1

[2] = compound: O=C1NC(=O)C(c2cnc3ccccn23)=C1c1cn2c3c(cc(F)cc13)CN(C(=O)N1CCCCC1)CC2
How it was run: as §1

entospletinib = compound: c1cn2cc(-c3ccc4cn[nH]c4c3)nc(Nc3ccc(N4CCOCC4)cc3)c2n1 [entospletinib]
How it was run: as §1

UniProt P15056, sequence (P15056 whole entry, looked up): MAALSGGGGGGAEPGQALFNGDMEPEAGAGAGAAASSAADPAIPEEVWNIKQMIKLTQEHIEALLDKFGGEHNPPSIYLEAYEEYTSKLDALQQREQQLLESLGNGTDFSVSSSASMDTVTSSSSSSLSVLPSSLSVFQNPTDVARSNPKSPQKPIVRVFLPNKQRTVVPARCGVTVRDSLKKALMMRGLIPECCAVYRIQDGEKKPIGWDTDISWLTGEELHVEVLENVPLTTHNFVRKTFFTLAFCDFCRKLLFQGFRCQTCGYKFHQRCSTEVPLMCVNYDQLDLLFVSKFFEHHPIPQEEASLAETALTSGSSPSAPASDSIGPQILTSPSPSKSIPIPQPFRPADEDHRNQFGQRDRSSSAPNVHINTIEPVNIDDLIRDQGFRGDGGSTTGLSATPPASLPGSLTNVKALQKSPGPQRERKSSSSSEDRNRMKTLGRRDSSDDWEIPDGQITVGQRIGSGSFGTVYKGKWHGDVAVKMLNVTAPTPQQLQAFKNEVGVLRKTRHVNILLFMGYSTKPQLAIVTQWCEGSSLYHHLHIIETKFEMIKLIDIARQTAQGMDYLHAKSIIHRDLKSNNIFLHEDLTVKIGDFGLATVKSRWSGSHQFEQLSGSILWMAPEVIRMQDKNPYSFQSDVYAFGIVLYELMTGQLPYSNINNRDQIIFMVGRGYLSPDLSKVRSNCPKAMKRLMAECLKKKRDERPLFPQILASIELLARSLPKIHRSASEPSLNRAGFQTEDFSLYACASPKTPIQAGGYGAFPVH
UniProt Q9BXL7, sequence (Q9BXL7 whole entry, looked up): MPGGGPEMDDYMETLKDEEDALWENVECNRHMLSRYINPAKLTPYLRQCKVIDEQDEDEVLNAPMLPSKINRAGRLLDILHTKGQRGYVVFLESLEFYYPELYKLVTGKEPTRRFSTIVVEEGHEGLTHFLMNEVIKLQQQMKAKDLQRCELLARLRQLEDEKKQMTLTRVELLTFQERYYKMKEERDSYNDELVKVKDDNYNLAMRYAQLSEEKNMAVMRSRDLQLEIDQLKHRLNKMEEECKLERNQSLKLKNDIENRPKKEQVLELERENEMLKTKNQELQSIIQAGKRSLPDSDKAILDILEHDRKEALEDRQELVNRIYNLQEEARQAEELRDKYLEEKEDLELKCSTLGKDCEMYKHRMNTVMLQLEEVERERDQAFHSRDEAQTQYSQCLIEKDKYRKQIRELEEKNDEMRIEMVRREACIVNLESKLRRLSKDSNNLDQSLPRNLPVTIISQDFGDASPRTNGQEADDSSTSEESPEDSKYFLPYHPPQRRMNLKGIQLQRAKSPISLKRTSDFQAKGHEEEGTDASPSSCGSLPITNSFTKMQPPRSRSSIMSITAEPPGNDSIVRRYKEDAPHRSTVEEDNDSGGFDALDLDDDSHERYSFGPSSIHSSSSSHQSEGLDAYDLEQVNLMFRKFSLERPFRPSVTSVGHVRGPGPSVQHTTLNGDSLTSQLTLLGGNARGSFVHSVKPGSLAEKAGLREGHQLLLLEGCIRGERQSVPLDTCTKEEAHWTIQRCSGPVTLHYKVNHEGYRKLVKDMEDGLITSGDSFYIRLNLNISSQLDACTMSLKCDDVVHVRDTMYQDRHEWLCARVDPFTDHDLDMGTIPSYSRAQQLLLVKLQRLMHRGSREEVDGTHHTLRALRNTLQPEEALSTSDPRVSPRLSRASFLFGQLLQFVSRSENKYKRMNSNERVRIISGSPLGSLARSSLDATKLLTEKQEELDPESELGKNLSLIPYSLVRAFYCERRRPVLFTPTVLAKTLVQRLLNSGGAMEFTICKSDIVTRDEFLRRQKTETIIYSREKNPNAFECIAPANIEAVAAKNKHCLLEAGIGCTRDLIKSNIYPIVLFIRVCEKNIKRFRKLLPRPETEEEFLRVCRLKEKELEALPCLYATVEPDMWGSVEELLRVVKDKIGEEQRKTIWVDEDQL
UniProt Q9NW68, sequence (Q9NW68 whole entry, looked up): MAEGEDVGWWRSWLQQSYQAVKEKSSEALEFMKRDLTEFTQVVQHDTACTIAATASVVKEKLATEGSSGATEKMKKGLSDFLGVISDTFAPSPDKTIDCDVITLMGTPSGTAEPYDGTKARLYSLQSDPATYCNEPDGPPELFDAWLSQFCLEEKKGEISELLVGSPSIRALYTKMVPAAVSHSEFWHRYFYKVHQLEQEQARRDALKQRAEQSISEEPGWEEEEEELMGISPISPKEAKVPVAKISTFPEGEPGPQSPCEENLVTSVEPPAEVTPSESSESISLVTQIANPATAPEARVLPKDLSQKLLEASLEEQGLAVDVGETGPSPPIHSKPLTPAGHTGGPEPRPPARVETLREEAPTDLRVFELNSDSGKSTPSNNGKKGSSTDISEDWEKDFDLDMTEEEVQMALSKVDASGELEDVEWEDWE
UniProt Q5T9A4, sequence (Q5T9A4 whole entry, looked up): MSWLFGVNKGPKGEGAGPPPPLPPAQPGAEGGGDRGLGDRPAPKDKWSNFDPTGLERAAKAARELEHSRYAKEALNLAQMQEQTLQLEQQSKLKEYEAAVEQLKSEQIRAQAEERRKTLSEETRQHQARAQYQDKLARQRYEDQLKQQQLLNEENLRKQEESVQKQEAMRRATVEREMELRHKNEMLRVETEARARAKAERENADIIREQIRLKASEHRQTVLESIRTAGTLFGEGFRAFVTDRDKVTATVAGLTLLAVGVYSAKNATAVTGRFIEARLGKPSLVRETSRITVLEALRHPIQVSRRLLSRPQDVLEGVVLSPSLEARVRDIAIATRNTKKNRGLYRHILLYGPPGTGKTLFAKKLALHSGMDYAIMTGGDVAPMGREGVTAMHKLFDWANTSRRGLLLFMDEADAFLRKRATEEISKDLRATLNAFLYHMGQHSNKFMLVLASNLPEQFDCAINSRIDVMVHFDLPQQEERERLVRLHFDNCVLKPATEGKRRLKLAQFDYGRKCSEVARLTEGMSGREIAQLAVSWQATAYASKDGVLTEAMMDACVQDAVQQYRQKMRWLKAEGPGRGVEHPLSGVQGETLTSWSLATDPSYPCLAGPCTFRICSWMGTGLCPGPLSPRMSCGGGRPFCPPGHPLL
UniProt A6NDU8, sequence (A6NDU8 whole entry, looked up): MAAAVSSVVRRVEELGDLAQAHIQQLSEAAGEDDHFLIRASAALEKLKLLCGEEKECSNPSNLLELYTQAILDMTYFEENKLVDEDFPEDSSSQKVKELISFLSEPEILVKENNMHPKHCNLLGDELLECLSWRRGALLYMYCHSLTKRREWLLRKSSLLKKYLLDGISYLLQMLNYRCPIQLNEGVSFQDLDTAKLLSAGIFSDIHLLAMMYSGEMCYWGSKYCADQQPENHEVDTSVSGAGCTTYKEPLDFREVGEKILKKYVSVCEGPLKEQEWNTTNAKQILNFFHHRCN
UniProt Q86YS7, sequence (Q86YS7 whole entry, looked up): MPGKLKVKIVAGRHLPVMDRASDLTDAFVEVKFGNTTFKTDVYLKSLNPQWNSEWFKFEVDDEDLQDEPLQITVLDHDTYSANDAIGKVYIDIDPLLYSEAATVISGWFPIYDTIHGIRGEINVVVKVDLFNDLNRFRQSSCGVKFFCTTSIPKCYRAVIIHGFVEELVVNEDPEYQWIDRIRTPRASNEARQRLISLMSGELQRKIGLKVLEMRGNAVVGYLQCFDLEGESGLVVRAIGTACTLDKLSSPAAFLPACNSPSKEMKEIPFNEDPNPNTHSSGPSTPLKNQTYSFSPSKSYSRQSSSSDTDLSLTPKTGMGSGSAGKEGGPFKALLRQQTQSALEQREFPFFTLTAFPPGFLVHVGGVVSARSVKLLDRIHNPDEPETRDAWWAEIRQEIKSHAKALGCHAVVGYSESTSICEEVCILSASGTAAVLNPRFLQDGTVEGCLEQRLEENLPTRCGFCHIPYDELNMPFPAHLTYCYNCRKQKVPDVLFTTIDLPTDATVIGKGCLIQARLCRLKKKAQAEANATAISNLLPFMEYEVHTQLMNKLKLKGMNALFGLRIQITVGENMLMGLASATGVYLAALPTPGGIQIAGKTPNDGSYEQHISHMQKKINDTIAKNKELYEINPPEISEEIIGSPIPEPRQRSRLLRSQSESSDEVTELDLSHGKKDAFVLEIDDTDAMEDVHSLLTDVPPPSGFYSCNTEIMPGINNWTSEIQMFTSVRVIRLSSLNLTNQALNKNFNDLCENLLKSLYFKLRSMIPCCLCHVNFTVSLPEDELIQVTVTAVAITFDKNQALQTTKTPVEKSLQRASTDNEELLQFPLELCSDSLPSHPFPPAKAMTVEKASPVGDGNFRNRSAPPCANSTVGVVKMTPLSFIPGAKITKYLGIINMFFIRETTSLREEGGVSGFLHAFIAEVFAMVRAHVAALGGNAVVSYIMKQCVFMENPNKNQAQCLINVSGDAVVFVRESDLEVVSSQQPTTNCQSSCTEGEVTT
UniProt P51946, sequence (P51946 whole entry, looked up): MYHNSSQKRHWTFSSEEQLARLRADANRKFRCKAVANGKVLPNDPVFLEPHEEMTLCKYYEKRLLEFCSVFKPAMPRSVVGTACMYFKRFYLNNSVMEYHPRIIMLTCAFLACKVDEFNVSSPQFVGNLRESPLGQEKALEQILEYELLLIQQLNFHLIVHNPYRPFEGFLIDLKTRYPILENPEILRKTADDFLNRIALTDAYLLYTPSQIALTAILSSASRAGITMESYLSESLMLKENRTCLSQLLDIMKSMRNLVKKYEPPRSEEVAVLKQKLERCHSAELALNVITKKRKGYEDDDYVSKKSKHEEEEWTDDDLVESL
UniProt O95067, sequence (O95067 whole entry, looked up): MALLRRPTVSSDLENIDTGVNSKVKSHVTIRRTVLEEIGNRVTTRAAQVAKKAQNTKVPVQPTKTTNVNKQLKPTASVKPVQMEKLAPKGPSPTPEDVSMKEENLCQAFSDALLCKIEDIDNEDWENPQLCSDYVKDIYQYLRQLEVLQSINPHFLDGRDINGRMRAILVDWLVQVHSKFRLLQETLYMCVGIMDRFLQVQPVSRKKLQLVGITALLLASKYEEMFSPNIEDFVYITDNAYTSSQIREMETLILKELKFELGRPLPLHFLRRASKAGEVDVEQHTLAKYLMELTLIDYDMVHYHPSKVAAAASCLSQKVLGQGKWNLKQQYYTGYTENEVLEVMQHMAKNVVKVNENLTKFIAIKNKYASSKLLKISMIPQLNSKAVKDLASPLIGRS

Target | log2 fold change [1] | log2 fold change (vorinostat) | log2 fold change (silmitasertib) | log2 fold change [2] | log2 fold change (entospletinib)
ATAD3B (UniProt Q5T9A4) | -0.128 | 0.132 | 0.015 | -0.057 | 0.012
ATP6V0A2 (UniProt Q9Y487) | -0.033 | 0.127 | -0.016 | -0.021 | 0.012
CCDC32 isoform 2 (UniProt Q9BV29) | 0.005 | 0.058 | -0.044 | 0.009 | -0.042
CHCHD2 (UniProt Q9Y6H1) | -0.022 | -0.301 (active) | 0.044 | -0.017 | -0.06
CDK16 isoform 2 (UniProt Q00536) | 0.006 | 0.055 | 0.446 (active) | 0.603 (active) | -0.05
BCKDHB (UniProt P21953) | 0.055 | -0.275 (active) | 0.076 | 0.072 | -0.123
C5orf51 (UniProt A6NDU8) | 0.042 | -0.501 (active) | 0.036 | -0.003 | 0.015
CD80 (UniProt P33681) | 0.018 | -0.028 | -0.067 | -0.066 | -0.162
CCDC51 (UniProt Q96ER9) | 0.002 | 0.153 | 0.011 | 0.015 | -0.046
CBFA2T3 (UniProt O75081) | -0.004 | -0.4 (active) | 0.009 | -0.019 | -0.012
CAMK2G isoform 8 (UniProt Q13555) | -0.044 | -0.208 | 0.087 | 0.084 | 0.004
C18orf25 (UniProt Q96B23) | 0.03 | 0.089 | -0.147 | -0.034 | 0.036
CCNH (UniProt P51946) | 0.028 | -0.43 (active) | 0.02 | -0.07 | 0.02
BRAF (UniProt P15056) | -0.001 | -0.339 | 0.061 | -0.008 | 0.037
ATXN2 (UniProt Q99700) | 0.024 | -0.282 (active) | -0.01 | -0.005 | -0.008
CDAN1 (UniProt Q8IWY9) | 0.019 | -0.326 (active) | 0.05 | 0.056 | -0.006
CCNB2 (UniProt O95067) | 0.01 | -0.115 | -0.079 | -0.08 | 0.044
CHD5 (UniProt Q8TDI0) | 0.059 | -0.261 (active) | 0.007 | 0.042 | 0.025
CCDC25 (UniProt Q86WR0) | 0.025 | 0.025 | -0.032 | -0.011 | 0.009
CELF1 isoform 4 (UniProt Q92879) | 0.065 | -0.347 (active) | 0.019 | 0.022 | 0.013
CARS isoform 3 (UniProt P49589) | 0.018 | -0.254 (active) | 0.018 | -0.049 | 0.008
BET1 (UniProt O15155) | 0.015 | -0.042 | -0.008 | -0.01 | 0.035
ATG4B (UniProt Q9Y4P1) | -0.009 | -0.274 (active) | 0.043 | -0.014 | 0.021
BTK isoform 2 (UniProt Q06187) | 0.439 (active) | -0.322 (active) | 0.066 | 0.012 | 0.3
CARHSP1 (UniProt Q9Y2V2) | 0.045 | 0.052 | -0.006 | 0.056 | -0.049
CCNY (UniProt Q8ND76) | 0.076 | -0.822 (active) | -0.018 | -0.002 | -0.074

Target | log2 fold change [1] | log2 fold change (vorinostat) | log2 fold change (silmitasertib) | log2 fold change [2] | log2 fold change (entospletinib)
CAMLG (UniProt P49069) | -0.009 | -0.15 | -0.027 | 0.006 | 0.001
CDK11B (UniProt P21127) | 0.009 | -0.115 | 0.065 | -0.023 | 0.255 (active)
C16orf70 (UniProt Q9BSU1) | -0.013 | -0.382 (active) | 0.019 | -0.015 | -0.104
BCORL1 isoform 3 (UniProt Q5H9F3) | 0.177 | -0.004 | -0.093 | 0.213 | -0.018
CARD11 (UniProt Q9BXL7) | -0.113 | -0.406 (active) | 0.001 | 0.004 | -0.031
CEBPZOS (UniProt A8MTT3) | -0.113 | 0.082 | -0.004 | -0.025 | -0.037
ATAD1 (UniProt Q8NBU5) | -0.047 | -0.617 (active) | 0.021 | 0.002 | 0.008
CEPT1 (UniProt Q9Y6K0) | -0.037 | 0.103 | -0.016 | 0.029 | -0.016
BUB1B isoform 3 (UniProt O60566) | 0.004 | -0.376 (active) | 0.015 | 0.006 | 0.013
CDK13 (UniProt Q14004) | -0.089 | -0.088 | 0.093 | -0.012 | -0.013
CHD1L (UniProt Q86WJ1) | 0.01 | -0.277 (active) | 0.015 | 0.164 | 0.046
CASC4 (UniProt Q6P4E1) | -0.034 | 0.02 | 0.019 | 0.025 | -0.029
C19orf54 (UniProt Q5BKX5) | -0.052 | -0.381 (active) | -0.004 | -0.006 | 0.009
BAG4 (UniProt O95429) | -0.013 | 0.03 | -0.067 | -0.025 | 0.007
BSDC1 (UniProt Q9NW68) | -0.073 | 0.13 | -0.018 | 0.024 | -0.002
CALM2 (UniProt P0DP24) | 0.008 | -0.027 | 0.064 | -0.121 | -0.048
C2CD5 isoform 3 (UniProt Q86YS7) | 0.01 | 0.086 | -0.059 | 0.049 | 0.009
BMS1 (UniProt Q14692) | 0.024 | -0.037 | 0.04 | 0.033 | 0.045
CFDP1 (UniProt Q9UEE9) | -0.009 | 0.095 | -0.05 | -0.078 | -0.012
ATP6V1B1 (UniProt P15313) | -0.005 | 0.083 | -0.013 | -0.006 | 0.014
CDKN1C (UniProt P49918) | 0.124 | 0.058 | -0.029 | 0.134 | 0.048
ATP2B4 (UniProt P23634) | -0.026 | -0.042 | -0.003 | -0.079 | -0.042
ATG4A (UniProt Q8WYN0) | -0.059 | -0.543 (active) | 0.034 | 0.001 | 0.004
AVEN (UniProt Q9NQS1) | -0.146 | -0.738 (active) | -0.009 | 0.092 | -0.161
CBX1 (UniProt P83916) | 0.029 | 0.092 | -0.046 | -0.01 | -0.018
ATRIP (UniProt Q8WXE1) | -0.088 | -0.28 | 0.229 | 0.039 | -0.009
